High-throughput results as filed in PubChem.
GSH fluor: compound fluorescence on glutathione beads, profiling panel, artefact control, biophysical, 488/530 nm, flow cytometry. fluorescence (KMESF) at 10 µM. AID 1776, 2009. GSH beads flow cytometry, compound fluorescence 488/530 nm; active compounds read high. 190,000 compounds, 0.25% hits; in the data active = fluorescence above about 89;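 note: glutathione beads carrying GST-tagged Bcl family fusion proteins plus one bare bead set; values are compound well signal with DMSO vehicle wells as background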
RGS4-Gao reg: modulators of RGS4 binding to Galphao, primary screen, biochemical, multiplexed bead flow cytometry; Guanine nucleotide-binding protein G(o) subunit alpha (Homo sapiens), P09471; actives lie on both sides; binding response (% of control), % at 10 µM; 220,000 compounds, 0.33% hits; AID 1415, 2008; in the data active = binding response below about 49% or above about 150%; inactive = in between;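 note: fluorescent Galphao activated with aluminum fluoride binding bead-coupled RGS4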
Target sequence (P09471 whole entry, looked up): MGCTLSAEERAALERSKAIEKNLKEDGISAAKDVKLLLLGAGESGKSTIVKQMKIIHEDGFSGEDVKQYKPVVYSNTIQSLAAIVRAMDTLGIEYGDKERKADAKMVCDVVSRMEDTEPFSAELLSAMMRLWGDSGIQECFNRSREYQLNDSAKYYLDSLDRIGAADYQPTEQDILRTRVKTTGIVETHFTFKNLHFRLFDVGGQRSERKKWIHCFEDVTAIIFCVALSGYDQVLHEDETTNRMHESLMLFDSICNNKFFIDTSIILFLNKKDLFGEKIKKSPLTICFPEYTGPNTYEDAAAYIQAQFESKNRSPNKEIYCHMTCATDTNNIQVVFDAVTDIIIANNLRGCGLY
Avidin bead fluor: green autofluorescence of compounds with avidin beads – biophysical, 488/530 nm, flow cytometry, artefact control, profiling panel; AID 1775, 2009; 220,000 compounds, 0.38% hits; compound fluorescence 488/530 nm; active compounds read high; fluorescence (KMESF) at 10 µM; in the data active = fluorescence above about 47
RGS16-Gao: modulators of RGS16 binding to Galphao, primary screen, biochemical, human proteins, multiplexed bead flow cytometry; Regulator of G-protein signaling 16 (Homo sapiens) + Guanine nucleotide-binding protein …; bead-based flow cytometry RGS16-Galphao binding, fluorescence; actives lie on both sides; binding response (% of control), % at 10 µM; 220,000 compounds, 0.38% hits; call rule not given here;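 note: Galphao activated by GDP with aluminum fluoride before binding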
RGS7-Gao reg: RGS7-Galphao binding modulators, primary screen, biochemical, multiplexed bead flow cytometry. Guanine nucleotide-binding protein G(o) subunit alpha (Homo sapiens), P09471. 220,000 compounds, 0.35% hits. actives lie on both sides. binding response (% of control), % at 10 µM; in the data active = binding response below about 49% or above about 150%; inconclusive = no clear call, values can overlap the other calls; inactive = in between;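 note: fluorescent Galphao held in activated GDP-AlF4 state binding bead-coupled RGS7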
RGS8-Gao reg: RGS8-Galphao binding modulators, primary screen, biochemical, multiplexed bead flow cytometry; actives lie on both sides; response (percent of control binding), % at 10 µM; Guanine nucleotide-binding protein G(o) subunit alpha (Homo sapiens), P09471; 220,000 compounds, 0.34% hits; in the data active = response below about 60% or above about 140%; inactive = in between;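 note: Galphao activated as the GDP aluminium fluoride complex binding bead-coupled RGS8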
* = called active by the depositor; ? = inconclusive; / = no result given. Rows were chosen to be rich in hits. Some 1.2% of all compounds tested hit in one or more screens of this group.

SMILES | GSH fluor | RGS4-Gao reg | Avidin bead fluor | RGS16-Gao | RGS7-Gao reg | RGS8-Gao reg
COc1cc(N=c2oc3c(C)ncc(CO)c3cc2C(N)=O)cc(OC)c1OC | 24 | 100.8 | 8 | 100.5 | 104.9 | 99.4
Cc1cccc(C)c1NC(=O)COC(=O)c1ccccc1[N+](=O)[O-] | 16 | 102.2 | 9 | 100.0 | 96.7 | 100.2
Cc1ccc(Nc2nnc(SCC(=O)NCc3ccco3)s2)cc1 | 259* | 95.0 | 7 | 97.4 | 93.8 | 101.9
O=C1C2C(c3cccc(/C=C/c4ccccc4)c3)CC=CC2C(c2ccc(C(F)(F)F)cc2)N1Cc1ccccc1 (stereo not drawn) | / | 96.0 | 6 | 101.0 | ? | 97.4
Nc1ncnc(Nc2cccc(C(F)(F)F)c2)n1 | 12 | 99.8 | 38 | 99.8 | 97.3 | 99.1
Cc1cc(C)c2cc(C(=O)Nc3ccc4c(c3)OCO4)[nH]c2c1 | / | 102.6 | 7 | 106.4 | ? | 105.2
O=C(O)C/C=C(\NC(=O)OCc1ccccc1)C(=O)OCc1ccccc1 | 20 | 104.1 | 7 | 101.9 | 101.3 | 100.8
CCSC1=C(C#N)C2(CCCCC2)C(C#N)C(=O)N1 (stereo not drawn) | 13 | 90.8 | 6 | 90.1 | 87.8 | 94.2
Cc1cnc(NC(=O)CSc2nnc(COc3c(C)cccc3C)o2)s1 | 21 | 114.0 | 6 | 142.8 | 112.9 | 113.2
O=C(CN1CCOCC1)n1c2ccccc2c2ccccc21 | 256* | 97.8 | 8 | 96.3 | 99.7 | 99.3
O=C(CSC1=NCCS1)N1CCOCC1 | 249* | 101.1 | 8 | 107.0 | 100.1 | 103.2
Nn1c(SCc2cn3ccsc3n2)nnc1-c1ccncc1 | 266* | 102.6 | 7 | 101.6 | 106.2 | 102.6
O=C(/C=C/c1ccco1)NCc1ccc(F)cc1 | 20 | 105.2 | 10 | 102.0 | 100.2 | 100.5
CC1=CCC(C(=O)O)C(C(=O)Nc2nc3ccc(S(C)(=O)=O)cc3s2)C1 (stereo not drawn) | 92* | 100.1 | 7 | 99.9 | 100.5 | 100.5
O=C(Cn1c(-c2cscn2)nc2ccccc21)Nc1ccccc1F | 14 | 103.3 | 50* | 117.7 | 111.5 | 104.0
COC(=O)COc1cc(C)cc2oc(=O)c(CC(=O)OC)c(C)c12 | 24 | 91.3 | 60* | 93.7 | 98.9 | 96.3
COc1ccc2c(c1OC)C(=O)OC2Nc1ccc(S(=O)(=O)N=C(N)N)cc1 (stereo not drawn) | / | 88.5 | 5 | 92.0 | ? | 96.4
COC(=O)c1ccccc1NS(=O)(=O)c1ccc(F)cc1 | 29 | 99.1 | 22 | 103.8 | 100.9 | 100.2
COc1ccc(NC2(c3ccc(Cl)cc3)C(=O)c3ccccc3C2=O)cc1 | 8 | 98.5 | 10 | 100.3 | 100.0 | 101.4
CCc1cccc(CC)c1NC(=O)c1ccc(-n2cncn2)nc1 | 20 | 101.1 | 8 | 102.5 | 99.6 | 100.2
CCOc1ccc(N2C(=O)CC(SCCN)C2=O)cc1 (stereo not drawn) | 267* | 100.5 | 6 | 103.2 | 99.4 | 100.0
Nn1c(-c2ccccc2Cl)nnc1-c1ccccc1Cl | 102* | 119.2 | 8 | 108.0 | 112.7 | 106.4
CSCCC(NS(=O)(=O)c1ccc(F)cc1)C(=O)NCc1ccc(S(N)(=O)=O)cc1 (stereo not drawn) | / | 99.6 | / | 104.4 | ? | 100.1
COc1ccc(C(C)N2CC34C=CC(O3)C(C(=O)OCC(C)C)C4C2=O)cc1 (stereo not drawn) | 23 | 101.4 | 8 | 102.3 | 101.5 | 102.0
N=c1c(C(=O)NCc2ccc(F)cc2)cc2c(=O)n3ccccc3nc2n1CC1CCCO1 (stereo not drawn) | 16 | 93.6 | 90* | 89.3 | 105.5 | 96.7
CCOc1ccc(N2CC(=O)N/C2=N\c2nc(C)cc(C)n2)cc1 | 59 | 101.3 | 11 | 108.7 | 100.2 | 106.0
Cc1ccc(S(=O)(=O)N2CCN(c3ccccn3)CC2)cc1 | / | 98.1 | 5 | 97.2 | ? | 96.3
